The source of these data is PubChem BioAssay (NCI).

Test systems include NCI-H23 lung; NCI-H226 lung; NCI-H322M lung; HOP-62 NSCLC; NCI-H460 lung; HOP-92 NSCLC; NCI-H522 lung; A549/ATCC NSCLC; 786-0 renal; COLO 205 colon.
Holding throughout (test): NCI-60 one-dose screen, 48 h (100 = growth as untreated, 0 = no growth, -100 = all killed)
Common to all, as to conditions: 10 µM

The panel holds about 83,000 compounds, 20% with a hit somewhere; the sample as a whole holds those more often.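 Growth was measured after 48 h exposure to one concentration of compound in 96-well plates. Values under 10 count as active.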 Unmarked numbers belong to inactive results. The source made the active and inactive calls.

With `N#Cc1ccc(NC(=O)CSc2ccc(-c3ccc(Br)cc3)nn2)cc1`, the growth with NCI-H23 lung was 51.3%; with NCI-H226 lung, 44.8%; with NCI-H322M lung, 76.6%; in the assay on HOP-62 NSCLC it was 88.6%; in the assay with NCI-H460 lung it was 64.6%; in the assay on HOP-92 NSCLC, 70.2%. The growth in the assay with NCI-H522 lung is 52%; in the assay with A549/ATCC NSCLC it was 64.7%; in the assay on 786-0 renal, 80.2%; in the assay on COLO 205 colon it was 112%.

On to `CC(=O)Nc1ccc(-c2cn(-c3cccc(C(=O)Nc4cccc(OC(F)(F)F)c4)c3)nn2)cn1`, for which the growth is 87% in the assay on NCI-H23 lung; 106% in the assay on NCI-H226 lung; 114% in the assay with NCI-H322M lung; 97.7% in the assay with HOP-62 NSCLC; 47.4% with NCI-H460 lung; 122% in the assay with HOP-92 NSCLC. Also, the growth with NCI-H522 lung was 88.5%; with A549/ATCC NSCLC, 86.3%; in the assay with 786-0 renal it was 115%; in the assay on COLO 205 colon, 111%.

In the case of `O=C(c1ccc(Cl)cc1)C1[C@H](c2ccccc2Br)[C@@H](c2ccccc2)NC12C(=O)Nc1ccc(Cl)cc12` (stereo not given in full), the growth with NCI-H23 lung is -22.3% (active); in the assay on NCI-H226 lung, 18.9%; with NCI-H322M lung it was 44.7%; in the assay on HOP-62 NSCLC, 38.9%; in the assay on NCI-H460 lung it was -13.5% (active); in the assay on HOP-92 NSCLC it was 23%. The growth was 3.07% (active) in the assay on NCI-H522 lung, 19.8% with A549/ATCC NSCLC, 17.6% in the assay on 786-0 renal and 8.59% (active) with COLO 205 colon.

As to `C=C(C)[C@@H]1CC[C@]2(COP(=O)(OCC)OCC)CC[C@]3(C)[C@H](CC[C@@H]4[C@@](C)(CCCN)[C@H](C(=C)C)CC[C@]43C)[C@@H]12`, the growth in the assay with NCI-H23 lung is 23.3%; in the assay with NCI-H226 lung it was 29%; in the assay on NCI-H322M lung, 62.1%; in the assay with HOP-62 NSCLC it was 53.5%; with NCI-H460 lung, 8.95% (active); in the assay with HOP-92 NSCLC, 25.2%. Besides, the growth was 19.6% in the assay with NCI-H522 lung, 21.5% in the assay on A549/ATCC NSCLC, 20.4% with 786-0 renal and 29.7% with COLO 205 colon.

Turning to `O=C1Nc2ccc(Cl)cc2/C1=C/c1cccc(OCc2ccccc2)c1`, the growth in the assay on NCI-H23 lung is 31%; in the assay with NCI-H226 lung, 17.2%; in the assay on NCI-H322M lung it was 44.6%; in the assay with HOP-62 NSCLC, 32.9%; in the assay with NCI-H460 lung, 13.5%; in the assay on HOP-92 NSCLC, 16.5%. Moreover, the growth is 35.9% in the assay with NCI-H522 lung, 43.2% with A549/ATCC NSCLC, 40.5% in the assay on 786-0 renal and 45.8% with COLO 205 colon.

Regarding `O=C(Nc1cccc(C(F)(F)F)c1)c1cncc(C#Cc2cnc3ccc(N4CCOCC4)nn23)c1`, the growth in the assay on NCI-H23 lung is -58.7% (active); in the assay on NCI-H226 lung, -4.93% (active); in the assay with NCI-H322M lung, 5.52% (active); in the assay with HOP-62 NSCLC it was 6.8% (active); with NCI-H460 lung, 0.042% (active); with HOP-92 NSCLC, -48% (active). The growth in the assay with NCI-H522 lung was -34.1% (active); in the assay with A549/ATCC NSCLC it was 7.95% (active); in the assay on 786-0 renal it was -22.9% (active); in the assay on COLO 205 colon, -48% (active).

Turning to `N#Cc1c(-c2ccc(F)cc2)nc(SCc2ccc([N+](=O)[O-])cc2)nc1N1CCOCC1`, the growth with NCI-H23 lung is 74.8%; in the assay with NCI-H226 lung it was 23.8%; with NCI-H322M lung, 82.7%; in the assay with HOP-62 NSCLC, 34.7%; with NCI-H460 lung, 77.4%; in the assay on HOP-92 NSCLC, 36.7%. In addition, the growth with NCI-H522 lung is 41.3%; with A549/ATCC NSCLC, 63.4%; in the assay with 786-0 renal, 30.2%; in the assay on COLO 205 colon, 90.9%.

In the case of `COc1ccc2ncc(C#Cc3cncc(C(=O)Nc4ccc(CN5CCN(C)CC5)c(C(F)(F)F)c4)c3)n2n1`, the growth in the assay on NCI-H23 lung was -80.9% (active); with NCI-H226 lung, -68.4% (active); with NCI-H322M lung, -98% (active); in the assay with HOP-62 NSCLC it was -61% (active); in the assay on NCI-H460 lung, -75.3% (active); with HOP-92 NSCLC it was -72% (active). In addition, the growth is -65.5% (active) in the assay with NCI-H522 lung, -51.7% (active) in the assay with A549/ATCC NSCLC, -55.7% (active) with 786-0 renal and -63.8% (active) with COLO 205 colon.

With `Cc1ccc(/C=C/C(=O)c2ccc(S(=O)(=O)NCCNc3nc(Nc4ccc(F)cc4)nc(N(C)C)n3)cc2)cc1`, the growth is 36.5% in the assay on NCI-H23 lung; -1.6% (active) with NCI-H226 lung; 48.5% in the assay on NCI-H322M lung; 56.2% with HOP-62 NSCLC; 0.319% (active) with NCI-H460 lung; -18.2% (active) with HOP-92 NSCLC. Moreover, the growth with NCI-H522 lung was 71.3%; in the assay on A549/ATCC NSCLC, 41.3%; in the assay on 786-0 renal, -32% (active); in the assay with COLO 205 colon, 35.4%.

Take `CC(=O)c1ccc(Nc2nc(SCCC(C)C)nc(-c3ccc(F)cc3)c2C#N)cc1`: the growth in the assay with NCI-H23 lung was 53.2%; in the assay on NCI-H226 lung, 5.36% (active); in the assay with NCI-H322M lung, 41.4%; in the assay with HOP-62 NSCLC, 41.1%; in the assay on NCI-H460 lung, 11.4%; in the assay with HOP-92 NSCLC, 3.49% (active). Also, the growth in the assay with NCI-H522 lung was 72.8%; in the assay on A549/ATCC NSCLC, 18.8%; in the assay on 786-0 renal, 2.71% (active); with COLO 205 colon, 77.2%.

For the molecule `Cc1ccc2nc3c(nc2c1)c1cc(I)ccc1n3CCN(C)C`, the growth in the assay on NCI-H23 lung is 17.8%; with NCI-H226 lung it was 39.9%; in the assay on NCI-H322M lung it was 20%; with HOP-62 NSCLC it was 31.3%; in the assay with NCI-H460 lung it was -2.92% (active); in the assay with HOP-92 NSCLC, 37.2%. The growth in the assay with NCI-H522 lung is 31.4%; in the assay on A549/ATCC NSCLC it was 13.5%; in the assay on 786-0 renal, 23.6%; in the assay on COLO 205 colon it was -55.8% (active).

Take `CCCn1c(=O)c2[nH]c(-c3ccc(OCc4nc5ccc(F)cc5[nH]4)cc3)nc2n(CCC)c1=O`: the growth was 26.3% in the assay on NCI-H23 lung; -36.1% (active) in the assay on NCI-H226 lung; 23.8% with NCI-H322M lung; -19.4% (active) in the assay with HOP-62 NSCLC; -50.8% (active) with NCI-H460 lung; -27.5% (active) in the assay on HOP-92 NSCLC. Further, the growth is 24.3% with NCI-H522 lung, 36% in the assay on A549/ATCC NSCLC, -87.2% (active) in the assay on 786-0 renal and 25.5% with COLO 205 colon.

In the case of `CSc1nc(-c2cccc(C)c2)c2cc(-c3ccccc3)n(C)c2n1`, the growth with NCI-H23 lung was 15.8%; in the assay with NCI-H226 lung it was 40.7%; with NCI-H322M lung it was 56.2%; with HOP-62 NSCLC, 37.4%; with NCI-H460 lung, 10.8%; in the assay on HOP-92 NSCLC it was -8.91% (active). Also, the growth with NCI-H522 lung was -11.8% (active); in the assay with A549/ATCC NSCLC, 26.8%; in the assay with 786-0 renal, 20%; with COLO 205 colon, 18.7%.
